# Source: the supplement of paper PMC8728848
# Shown is part of a subset that was picked to be rich in the strongest signals.
# What was measured:
# Assay in all cases: glycan array binding signal (z-score within array); higher = stronger binding
# Conditions in all cases: glycan notation: IUPAC condensed, linker removed; mutation: R74S
# [1] = target: Gal(b1-4)GlcNAc(b1-3)Gal(b1-4)GlcNAc(b1-3)Gal(b1-4)GlcNAc(b1-3)Gal(b1-4)GlcNAc(b1-2)Man(a1-3)[Gal(b1-4)GlcNAc(b1-3)Gal(b1-4)GlcNAc(b1-3)Gal(b1-4)GlcNAc(b1-3)Gal(b1-4)GlcNAc(b1-2)Man(a1-6)]Man(b1-4)GlcNAc(b1-4)[Fuc(a1-6)]GlcNAc
# Procedure, shortened: (§1)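 From the Consortium for Functional Glycomics database, 3228 arrays were curated, keeping only those whose protein sequence was available. Binding is given as a within-array Z-score averaged across arrays sharing a protein sequence and across linkers. Negative Z-scores can be read as non-binding.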
# [2] = target: Gal(b1-4)GlcNAc(b1-3)Gal(b1-4)GlcNAc(b1-3)Gal(b1-4)GlcNAc(b1-3)Gal(b1-4)GlcNAc(b1-2)[Gal(b1-4)GlcNAc(b1-3)Gal(b1-4)GlcNAc(b1-3)Gal(b1-4)GlcNAc(b1-3)Gal(b1-4)GlcNAc(b1-6)]Man(a1-6)[Gal(b1-4)GlcNAc(b1-3)Gal(b1-4)GlcNAc(b1-3)Gal(b1-4)GlcNAc(b1-3)Gal(b1-4)GlcNAc(b1-2)Man(a1-3)]Man(b1-4)GlcNAc(b1-4)[Fuc(a1-6)]GlcNAc
# Procedure, shortened: as §1
# [3] = target: Gal(b1-4)GlcNAc(b1-3)Gal(b1-4)GlcNAc(b1-3)Gal(b1-4)GlcNAc(b1-3)Gal(b1-4)GlcNAc(b1-3)Gal(b1-4)GlcNAc(b1-2)Man(a1-3)[Gal(b1-4)GlcNAc(b1-3)Gal(b1-4)GlcNAc(b1-3)Gal(b1-4)GlcNAc(b1-3)Gal(b1-4)GlcNAc(b1-3)Gal(b1-4)GlcNAc(b1-2)Man(a1-6)]Man(b1-4)GlcNAc(b1-4)GlcNAc
# Procedure, shortened: as §1
# [4] = target: Gal(b1-4)GlcNAc(b1-3)Gal(b1-4)GlcNAc(b1-3)Gal(b1-4)GlcNAc(b1-3)Gal(b1-4)GlcNAc(b1-3)Gal(b1-4)GlcNAc(b1-2)Man(a1-3)[Gal(b1-4)GlcNAc(b1-3)Gal(b1-4)GlcNAc(b1-3)Gal(b1-4)GlcNAc(b1-3)Gal(b1-4)GlcNAc(b1-3)Gal(b1-4)GlcNAc(b1-2)Man(a1-6)]Man(b1-4)GlcNAc(b1-4)[Fuc(a1-6)]GlcNAc
# Procedure, shortened: as §1
# [5] = target: Gal(b1-4)GlcNAc(b1-3)Gal(b1-4)GlcNAc(b1-3)Gal(b1-4)GlcNAc(b1-3)Gal(b1-4)GlcNAc(b1-3)Gal(b1-4)GlcNAc(b1-2)[Gal(b1-4)GlcNAc(b1-3)Gal(b1-4)GlcNAc(b1-3)Gal(b1-4)GlcNAc(b1-3)Gal(b1-4)GlcNAc(b1-3)Gal(b1-4)GlcNAc(b1-6)]Man(a1-6)[Gal(b1-4)GlcNAc(b1-3)Gal(b1-4)GlcNAc(b1-3)Gal(b1-4)GlcNAc(b1-3)Gal(b1-4)GlcNAc(b1-3)Gal(b1-4)GlcNAc(b1-2)Man(a1-3)]Man(b1-4)GlcNAc(b1-4)[Fuc(a1-6)]GlcNAc
# Procedure, shortened: as §1
# [6] = target: GalNAc(b1-3)Gal(a1-4)Gal(b1-4)GlcNAc(b1-3)Gal(b1-4)Glc
# Procedure, shortened: as §1
# [7] = target: GalNAc(b1-3)Gal(a1-6)Gal(b1-4)Glc
# Procedure, shortened: as §1
# [8] = target: GalNAc(b1-4)GlcNAc(b1-3)GalNAc(b1-4)GlcNAc
# Procedure, shortened: as §1
# [9] = target: GlcNAc(b1-3)Fuc
# Procedure, shortened: as §1
# [10] = target: GlcNAc(b1-3)Gal(b1-4)GlcNAc(b1-3)Gal(b1-4)GlcNAc(b1-3)Gal(b1-4)GlcNAc(b1-2)Man(a1-3)[GlcNAc(b1-3)Gal(b1-4)GlcNAc(b1-3)Gal(b1-4)GlcNAc(b1-3)Gal(b1-4)GlcNAc(b1-2)Man(a1-6)]Man(b1-4)GlcNAc(b1-4)[Fuc(a1-6)]GlcNAc
# Procedure, shortened: as §1
# [11] = target: GlcNAc(b1-3)Gal(b1-4)GlcNAc(b1-3)Gal(b1-4)GlcNAc(b1-3)Gal(b1-4)GlcNAc(b1-3)Gal(b1-4)GlcNAc(b1-2)Man(a1-3)[GlcNAc(b1-3)Gal(b1-4)GlcNAc(b1-3)Gal(b1-4)GlcNAc(b1-3)Gal(b1-4)GlcNAc(b1-3)Gal(b1-4)GlcNAc(b1-2)Man(a1-6)]Man(b1-4)GlcNAc(b1-4)[Fuc(a1-6)]GlcNAc
# Procedure, shortened: as §1
# [12] = target: GlcNAc(b1-3)[GlcNAc(b1-6)]Gal(b1-4)GlcNAc
# Procedure, shortened: as §1
# [13] = target: GlcNAc(b1-4)GlcNAc
# Procedure, shortened: as §1
# [14] = target: GlcNAc(b1-4)GlcNAc(b1-4)GlcNAc(b1-4)GlcNAc(b1-4)GlcNAc
# Procedure, shortened: as §1
# [15] = target: Man(a1-2)Man(a1-6)[Man(a1-3)]Man(a1-6)[Man(a1-2)Man(a1-2)Man(a1-3)]Man
# Procedure, shortened: as §1
# [16] = target: Neu5Ac(a2-3)Gal(b1-3)GalNAc(b1-4)[Neu5Ac(a2-3)]Gal(b1-4)Glc
# Procedure, shortened: as §1
# [17] = target: Neu5Ac(a2-3)Gal(b1-3)GlcNAc(b1-3)GalNAc
# Procedure, shortened: as §1
# [18] = target: Neu5Ac(a2-3)Gal(b1-3)[GlcNAc(b1-6)]GalNAc
# Procedure, shortened: as §1
# [19] = target: Neu5Ac(a2-3)Gal(b1-4)GlcNAc
# Procedure, shortened: as §1
# [20] = target: Neu5Ac(a2-3)Gal(b1-4)GlcNAc(b1-2)Man
# Procedure, shortened: as §1
# [21] = target: Neu5Ac(a2-3)Gal(b1-4)GlcNAc(b1-2)Man(a1-3)[GlcNAc(b1-4)][Neu5Ac(a2-3)Gal(b1-4)GlcNAc(b1-2)Man(a1-6)]Man(b1-4)GlcNAc(b1-4)GlcNAc
# Procedure, shortened: as §1
# [22] = target: Neu5Ac(a2-6)Gal(b1-4)GlcNAc(b1-2)Man(a1-3)[Man(a1-6)]Man(b1-4)GlcNAc(b1-4)GlcNAc
# Procedure, shortened: as §1
# [23] = target: Neu5Ac(a2-6)Gal(b1-4)GlcNAc(b1-2)[Neu5Ac(a2-6)Gal(b1-4)GlcNAc(b1-4)]Man(a1-3)[GlcNAc(b1-4)][Neu5Ac(a2-6)Gal(b1-4)GlcNAc(b1-2)[Neu5Ac(a2-6)Gal(b1-4)GlcNAc(b1-6)]Man(a1-6)]Man(b1-4)GlcNAc(b1-4)GlcNAc
# Procedure, shortened: as §1
# [24] = target: Neu5Gc(a2-3)Gal(b1-4)GlcNAc(b1-3)Gal(b1-4)GlcNAc(b1-2)Man(a1-3)[Neu5Gc(a2-3)Gal(b1-4)GlcNAc(b1-3)Gal(b1-4)GlcNAc(b1-2)Man(a1-6)]Man(b1-4)GlcNAc(b1-4)GlcNAc
# Procedure, shortened: as §1
# [25] = target: Neu5Gc(a2-3)Gal(b1-4)[Fuc(a1-3)]GlcNAc
# Procedure, shortened: as §1
binder,measurement,setting,value
Gal 7 (Homo sapiens) (protein) MSNVPHKSSLPEGIRPGTVLRIRGLVPPNASRFHVNLLCGEEGGSDAALHFNPRLDTSEVVFNSKEGGSWGREESGPGVPFGRGQPFEVLIIASDDGFKAVVGDAQYHHFRHRLPLARVRLVEVGGDVQLDSVRIF,glycan array binding signal (z-score),[1],4.17
same,glycan array binding signal (z-score),[2],4.03
same,glycan array binding signal (z-score),[3],7.44
same,glycan array binding signal (z-score),[4],4.13
same,glycan array binding signal (z-score),[5],4.35
same,glycan array binding signal (z-score),[6],-0.451
same,glycan array binding signal (z-score),[7],-0.396
same,glycan array binding signal (z-score),[8],0.573
same,glycan array binding signal (z-score),[9],0.85
same,glycan array binding signal (z-score),[10],4.14
same,glycan array binding signal (z-score),[11],2.87
same,glycan array binding signal (z-score),[12],-0.632
same,glycan array binding signal (z-score),[13],-0.382
same,glycan array binding signal (z-score),[14],-0.329
same,glycan array binding signal (z-score),[15],-0.26
same,glycan array binding signal (z-score),[16],-0.265
same,glycan array binding signal (z-score),[17],-0.585
same,glycan array binding signal (z-score),[18],-0.436
same,glycan array binding signal (z-score),[19],-0.58
same,glycan array binding signal (z-score),[20],0.603
same,glycan array binding signal (z-score),[21],-0.325
same,glycan array binding signal (z-score),[22],-0.264
same,glycan array binding signal (z-score),[23],-0.265
same,glycan array binding signal (z-score),[24],1.39
same,glycan array binding signal (z-score),[25],-0.084
